For five molecules, outcome and AC50 results are on record in PubChem BioAssay (EPA / NIEHS).

Read-out in test [1]: Epidermal growth factor receptor (EGFR), EGFR (gene 1956)
The test is described as follows: BSK_hDFCGF_EGFR: BioMAP Diversity Plus: hDFCGF Assay for Epidermal growth factor receptor (EGFR) Biomarker Activity (AID 2283057). The note with it: primary human foreskin fibroblasts; actives raise or lower the signal. The gist of the method:
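EGFR levels by ELISA in human dermal fibroblast cultures, 24 h post-treatment, fitted bidirectionally versus DMSO. Parallel wells stained with sulforhodamine B to detect overt cytotoxicity.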

Read-out in test [2]: Interleukin-8 (IL8), CXCL8 (gene 3576)
The test is described as follows: BSK_hDFCGF_IL8: BioMAP Diversity Plus: hDFCGF Assay for Interleukin-8 (IL8) Biomarker Activity (AID 2283058). Particulars: primary human foreskin fibroblasts; actives raise or lower the signal. The gist of the method:
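Fibroblast monolayers (human foreskin, hDFCGF) received test chemical for 24 h before ELISA detection of IL-8; either increases or decreases relative to DMSO count as activity.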

The nature of test [3]: BSK_hDFCGF_Proliferation: Cell Proliferation Assessment in the BioMAP Diversity Plus: hDFCGF Assay (AID 2283059).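 Also: curves fitted for both rise and fall of signal versus DMSO baseline.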 Particulars: primary human foreskin fibroblasts. Put shortly: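 Steps: dose primary human dermal fibroblasts (foreskin); […] fix in 10% TCA; stain with 0.1% SRB; read 560 nm; fit gain or loss of signal against DMSO.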
Read-out in test [4]: Macrophage colony-stimulating factor (MCSF), CSF1 (gene 1435)
The test is described as follows: BSK_hDFCGF_MCSF: BioMAP Diversity Plus: hDFCGF Assay for Macrophage colony-stimulating factor (MCSF) Biomarker Activity (AID 2283060). The note with it: primary human foreskin fibroblasts; actives raise or lower the signal. Put shortly:
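fibroblasts (human foreskin, primary), 24 h post-dose; M-CSF by ELISA; bidirectional fit, DMSO = baseline.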

Read-out in test [5]: TIMP metallopeptidase inhibitor 1 (TIMP1), TIMP1 (gene 7076)
The test is described as follows: BSK_hDFCGF_TIMP1: BioMAP Diversity Plus: hDFCGF Assay for TIMP metallopeptidase inhibitor 1 (TIMP1) Biomarker Activity (AID 2283062). The note with it: primary human foreskin fibroblasts; actives raise or lower the signal. The gist of the method:
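Bidirectional curve fitting against DMSO baseline yielded this endpoint, based on ELISA detection of TIMP-1 in primary human foreskin fibroblasts exposed to compound for 24 h.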

Read-out in test [6]: Monokine induced gamma interferon (MIG), CXCL9 (gene 4283)
The test is described as follows: BSK_hDFCGF_MIG: BioMAP Diversity Plus: hDFCGF Assay for Monokine induced gamma interferon (MIG) Biomarker Activity (AID 2283063). The note with it: primary human foreskin fibroblasts; actives raise or lower the signal. The gist of the method: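 Endpoint derived by bidirectional fitting relative to DMSO; MIG quantified via ELISA in primary human foreskin fibroblasts harvested 24 h after dosing.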

Read-out in test [7]: Matrix Metallopeptidase 1 (MMP1), MMP1 (gene 4312)
Kind of test: BSK_hDFCGF_MMP1: BioMAP Diversity Plus: hDFCGF Assay for Matrix Metallopeptidase 1 (MMP1) Biomarker Activity (AID 2283064). The note with it: primary human foreskin fibroblasts; actives raise or lower the signal. The gist of the method:
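MMP1 levels quantified by ELISA 24 h after dosing human dermal fibroblast cultures, with parallel SRB total-protein staining for overt cytotoxicity. Data fitted in both directions against DMSO baseline.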

Read-out in test [8]: Plasminogen activator inhibitor-1 (PAI1), SERPINE1 (gene 5054)
Kind of test: BSK_hDFCGF_PAI1: BioMAP Diversity Plus: hDFCGF Assay for Plasminogen activator inhibitor-1 (PAI1) Biomarker Activity (AID 2283066). Particulars: primary human foreskin fibroblasts; actives raise or lower the signal. The gist of the method: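 PAI-1 levels in human dermal foreskin fibroblasts were quantified by ELISA 24 h after dosing, with gain or loss analysed against DMSO. Overt cytotoxicity was checked by sulforhodamine B total-protein staining in parallel cultures.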

Read-out in test [9]: Intercellular Adhesion Molecule 1 (ICAM1), ICAM1 (gene 3383)
The test is described as follows: BSK_KF3CT_ICAM1: BioMAP Diversity Plus: KF3CT Assay for Intercellular Adhesion Molecule 1 (ICAM1) Biomarker Activity (AID 2283067). Particulars: primary human keratinocytes with fibroblasts; actives raise or lower the signal. Put shortly:
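Bidirectional curve fitting against a DMSO baseline was applied to ICAM-1 ELISA signal from primary human skin co-cultures harvested 24 h after treatment, with SRB staining of parallel wells for overt cytotoxicity.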

Read-out in test [10]: Interferon-gamma inducible Protein 10 (IP10), CXCL10 (gene 3627)
Kind of test: BSK_KF3CT_IP10: BioMAP Diversity Plus: KF3CT Assay for Interferon-gamma inducible Protein 10 (IP10) Biomarker Activity (AID 2283068). The note with it: primary human keratinocytes with fibroblasts; actives raise or lower the signal. Put shortly:
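KF3CT co-culture (keratinocytes + foreskin fibroblasts), 24 h compound, IP-10 by ELISA; bidirectional fit vs DMSO baseline.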

The nature of test [11]: BSK_KF3CT_SRB: Viability Assessment in the BioMAP Diversity Plus: KF3CT Assay (AID 2283069).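 Also: read 24 h after compound addition.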 Particulars: primary human keratinocytes with fibroblasts. The gist of the method:
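Cytotoxicity was gauged by SRB staining (0.1% SRB, 10% TCA fixation, 560 nm) of parallel cultures at 24 h. The cells were primary human skin keratinocytes co-cultured with fibroblasts, and activity was fitted in both directions against DMSO.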

Read-out in test [12]: Interleukin-1 alpha (IL1a), IL1A (gene 3552)
The test is described as follows: BSK_KF3CT_IL1a: BioMAP Diversity Plus: KF3CT Assay for Interleukin-1 alpha (IL1a) Biomarker Activity (AID 2283070). Particulars: primary human keratinocytes with fibroblasts; actives raise or lower the signal. Put shortly: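 IL-1a was detected by ELISA 24 h after chemical treatment of a co-culture of human skin keratinocytes and foreskin fibroblasts. Gain or loss of signal was fitted against the DMSO baseline.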

Read-out in test [13]: TIMP metallopeptidase inhibitor 2 (TIMP2), TIMP2 (gene 7077)
Kind of test: BSK_KF3CT_TIMP2: BioMAP Diversity Plus: KF3CT Assay for TIMP metallopeptidase inhibitor 2 (TIMP2) Biomarker Activity (AID 2283071). Particulars: primary human keratinocytes with fibroblasts; actives raise or lower the signal. The gist of the method:
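TIMP-2 measured by ELISA at 24 h in human keratinocyte/fibroblast primary co-cultures exposed to chemicals. Both increases and decreases were fitted against DMSO. Parallel cultures were stained with SRB for total protein as an overt-cytotoxicity check.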

Read-out in test [14]: Transforming growth factor beta 1 (TGFb1), TGFB1 (gene 7040)
The test is described as follows: BSK_KF3CT_TGFb1: BioMAP Diversity Plus: KF3CT Assay for Transforming growth factor beta 1 (TGFb1) Biomarker Activity (AID 2283072). The note with it: primary human keratinocytes with fibroblasts; actives raise or lower the signal. The gist of the method:
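ELISA quantifies TGF-b1 at 24 h post-dose in a primary human skin co-culture of keratinocytes and fibroblasts, with gain or loss judged against DMSO. Parallel SRB total-protein staining flags overt cytotoxicity.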

Read-out in test [15]: C-C motif chemokine 2 (Homo sapiens) (UniProt P13500)
The test is described as follows: BSK_KF3CT_MCP1: BioMAP Diversity Plus: KF3CT Assay for Monocyte Chemoattractant Protein 1 (MCP1/CCL2) Biomarker Activity (AID 2283073). Particulars: primary human keratinocytes with fibroblasts; actives raise or lower the signal. Put shortly: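 Biomarker MCP-1 is measured by ELISA in primary human keratinocytes co-cultured with foreskin fibroblasts, 24 h after chemical treatment; DMSO serves as the negative control and activity baseline.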

Read-out in test [16]: Matrix Metallopeptidase 9 (MMP9), MMP9 (gene 4318)
The test is described as follows: BSK_KF3CT_MMP9: BioMAP Diversity Plus: KF3CT Assay for Matrix Metallopeptidase 9 (MMP9) Biomarker Activity (AID 2283074). The note with it: primary human keratinocytes with fibroblasts; actives raise or lower the signal. Put shortly:
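MMP-9 quantified by ELISA after 24 h chemical treatment of primary human skin keratinocyte/fibroblast co-cultures; gain or loss fitted against DMSO, with parallel SRB staining (0.1% SRB, 560 nm) for overt cytotoxicity.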

Read-out in test [17]: urokinase plasminogen activator (uPA), PLAU (gene 5328)
Kind of test: BSK_KF3CT_uPA: BioMAP Diversity Plus: KF3CT Assay for urokinase plasminogen activator (uPA) Biomarker Activity (AID 2283075). Particulars: primary human keratinocytes with fibroblasts; actives raise or lower the signal. The gist of the method:
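ELISA read-out of uPA 24 h after dosing human skin keratinocytes co-cultured with foreskin fibroblasts. Signal change fitted both ways relative to DMSO; sulforhodamine B on parallel cultures marks overt cytotoxicity.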

Read-out in a further test: CD40, CD40 (gene 958)
The test is described as follows: BSK_LPS_CD40: BioMAP Diversity Plus: LPS Assay for CD40 Biomarker Activity (AID 2283076). Particulars: primary human HUVEC with PBMC; actives raise or lower the signal. The gist of the method: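 Using a multiplexed primary human co-culture (umbilical vein endothelium plus PBMC), CD40 was read by ELISA 24 h after dosing, with cytotoxicity tracked by sulforhodamine B staining of parallel cultures and activity fitted bidirectionally versus DMSO.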

Read-out in test [18]: Vascular cell adhesion molecule 1 (VCAM1), VCAM1 (gene 7412)
Kind of test: BSK_hDFCGF_VCAM1: BioMAP Diversity Plus: hDFCGF Assay for Vascular cell adhesion molecule 1 (VCAM1) Biomarker Activity (AID 2283065).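 Also: VCAM-1 protein level quantified by ELISA after 24 h chemical exposure.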 The note with it: primary human foreskin fibroblasts; actives raise or lower the signal. Put shortly:
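Measured after 24 h chemical treatment of primary human skin fibroblasts, VCAM-1 was detected by ELISA and concentration-response analysed in both directions versus DMSO vehicle.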

Calls of active or inactive are those of the source. The calls were made as follows: active = hit-call score of the fitted dose curve at least 0.9, where 1 is the maximum; inactive = score below 0.9.

For the molecule `OCC(O)CO`, the outcome in [1], in test [2], in [3], in test [4], in test [5] and in test [6] was inactive. The result in [7], in test [8], in [9], in [10], in test [11] and in test [12] was inactive. Besides, the outcome in test [13] was “inactive”; in test [14], “inactive”; in test [15] it was “inactive”; in test [16], “inactive”; in [17], “inactive”; with CD40, CD40 (gene 958), “inactive”.

As for `CCCC(=O)O`, the result in test [1], in [2], in [3], in test [4], in test [5] and in [6] was inactive. Moreover, the result in test [7], in test [8], in [9], in test [10], in [11] and in [12] was inactive. The outcome was “inactive” in [14]; “inactive” in test [15]; “inactive” in [16]; “inactive” in [17]; “inactive” with CD40, CD40 (gene 958).

In general, AC50 refers to the midpoint of the concentration-response curve, whichever way the signal moves. For `CCCCCCCCCCCCCCCCO`, the result in test [1], in [2], in test [4], in [5], in test [7] and in test [8] was inactive. Moreover, the outcome in [9], in [10], in test [11], in [12], in test [13] and in test [14] was inactive. Besides, the outcome is “inactive” in [15]; “inactive” in test [16]; “inactive” in test [17]; “inactive” with CD40, CD40 (gene 958). The AC50 in [3] was 6.73 µM (active); in [6], 0.777 µM (active).

Consider `CCCCCCC(C=O)=Cc1ccccc1`, for which the result in [1], in test [2], in [4], in test [5], in test [6] and in test [8] was inactive. In addition, the outcome in test [9], in [11], in test [12], in test [14], in test [15] and in test [16] was inactive. Further, the outcome in [17] was “inactive”; with CD40, CD40 (gene 958), “inactive”. Also, the AC50 in [3] is 28.9 µM (active); in test [18], 32 µM (active); in test [10] it was 30.5 µM (active).

For `C/C=C/c1ccc(OC)cc1`, the result in [1], in [2], in test [3], in test [4], in [5] and in test [6] was inactive. For the same molecule, the result in test [7], in test [8], in test [9], in test [10], in [11] and in test [12] was inactive. Further, the outcome in test [14] was “inactive”; in test [15], “inactive”; in test [16], “inactive”; in [17], “inactive”; with CD40, CD40 (gene 958) it was “inactive”.
